Usually inhibition stands for the drop in the measured response relative to a control, in per cent.

The campaign covered roughly 65,000 compounds. About 1,200 (1.8%) were called active. Cut-off read from the data, not from the text of the source: active = inhibition above about 50%; inactive = the rest. Many of the other results were omitted from the sample, so actives are more common in it than they were.

These results are taken from PubChem BioAssay AID565 (University of Pittsburgh Molecular Library Screening Center, 2006).

For this test, the target named is Gag-Pol polyprotein (Human immunodeficiency virus type 1 group M subtype B (isolate HXB2)) (UniProt P04585). Briefly: blockers of HIV-1 RNase H RNA/DNA cleavage – biochemical, fluorescence, primary screen (AID 565). The settings on record: RT-RNase H RNA/DNA duplex cleavage, at 10 µM, stronger effect = higher value.
`CC1(C)CC(=O)C2=C(C1)NCN(CCCN1CCOCC1)C2`: the inhibition is -6.75% (inactive).
As to `Fc1ccccc1OCCSc1nc2ccccc2o1`, the inhibition was -31.7% (inactive).
Regarding `CCOC(=O)c1ccn(-c2nc(-c3ccco3)cc(C(F)(F)F)n2)n1`, the inhibition is -4.86% (inactive).
For `CCN(CC)S(=O)(=O)c1ccc2nc(CSc3nnnn3-c3ccc(O)cc3)[nH]c2c1` the value was 10.6% (inactive); for `Clc1ccc(Cc2nn3c(-c4ccncc4)nnc3s2)cc1`, 53.8% (active).
The figure for `Cc1ccc(-c2nnc(SC(C)C#N)n2N)cc1` (configuration not stated) is -0.02% (inactive); for `COc1cc2[nH]c(=S)n(CCN3CCCCC3C)c(=O)c2cc1OC` (configuration not stated) it is -11% (inactive); for `COc1ccc(N2CCN(C(=O)CSc3nc4cc(OC)c(OC)cc4cc3C#N)CC2)cc1` it is 36.4% (inactive).
The figure for `COc1cc(-c2nn3c(-c4cccc(C)c4)nnc3s2)cc(OC)c1OC` is -7.33% (inactive).
For the molecule `CN1CCN(C(=O)C2C3C=CC(C3)C2C(=O)O)CC1` (configuration not stated), the inhibition is 0.5% (inactive).
For `COc1ccc(N2CCN(C(=O)CSc3ncnc4c3cnn4-c3ccc(OC)cc3)CC2)cc1` the value was 54.2% (active); for `O=C1c2ccncc2C(=O)N1C1CCCCC1`, -26.2% (inactive).
The figure for `Cc1nc(C)c(C(=O)Nc2cccc(C)c2C)o1` is 52.9% (active); for `CCCCc1nc2ccccc2c(=O)n1NC(=O)c1c(O)c2cccc3c2n(c1=O)CC3` it is 4.26% (inactive); for `COc1ccc(C(=O)NC(=O)CSc2nnc(-c3ccco3)n2-c2ccccc2)cc1` it is -5.53% (inactive).
The figure for `N#CCCn1cnc2ccccc21` is -0.17% (inactive); for `CN1CCN(c2nc3c(c(=O)[nH]c(=O)n3C)n2Cc2cccc3ccccc23)CC1` it is -0.99% (inactive).
On to `CCN(CC)CCCN1C(=O)C(=O)/C(=C(/O)c2c(C)nc3ccccn23)C1c1ccc(C)o1` (configuration not stated), for which the inhibition was -7.5% (inactive).
The figure for `COc1c(C)cccc1C(=O)Nc1cc(Cl)ccc1N1CCOCC1` is -7.75% (inactive).
For `CCC1=[N+]([O-])C(C)(/C(C)=N\O)N(O)C1(C)C` (configuration not stated) the value was 50.7% (active); for `Cc1cccc(N=C2NC(=O)CS2)c1C`, -0.31% (inactive); for `COc1ccccc1NC(=O)CN1CCN(S(=O)(=O)c2ccc(Br)cc2)CC1`, -1.95% (inactive).
For `CCCOC(=O)Nc1ccccc1C(N)=O` the value was -29.1% (inactive); for `Cc1ccc(-c2nn(-c3ccccc3)cc2CN(Cc2ccccc2)C(=O)CCC(=O)O)o1`, 81.7% (active).
In the case of `CC(C)CC(=O)N=C1SC2CS(=O)(=O)CC2N1CCc1ccccc1` (configuration not stated), the inhibition was -0.09% (inactive).
`CCOc1cccc(-c2nnc3sc(COc4ccc(OC)cc4)nn23)c1`: the inhibition was 1.27% (inactive).
For `CCOC(=O)c1sc(=S)n(-c2cccc(OC)c2)c1N` the value was 65.1% (active).
The figure for `Cc1cc(Nc2ccccc2)n(CCC#N)n1` is -2.42% (inactive).
The figure for `CCc1ccc2oc(=O)cc(CN3CCCCC3C)c2c1` (configuration not stated) is -13.3% (inactive).
Take `Cc1ccc(Cn2nnc3c(=O)n(CC(=O)N4CCCCC4)cnc32)cc1`: the inhibition was -6.24% (inactive).
For `CCOc1ccc(Nc2oc(Cc3ccccc3)nc2C#N)cc1` the value was -28.4% (inactive); for `CCOc1ccc2[nH]c(=O)c(CN(CCCO)C(C)=O)cc2c1`, 84.7% (active).
The figure for `c1ccc(-n2ncc3c2ncn2c(C4CCCCC4)nnc32)cc1` is -1.63% (inactive).
Regarding `COc1cc(C(=O)Nc2nccs2)cc(OC)c1OC`, the inhibition was -12.7% (inactive).
The figure for `CCOC(=O)c1sc(=S)n2c1[nH]c(=O)c1ccc(C(=O)OC)cc12` is 93.6% (active).
The figure for `CCOc1ncccc1C(=O)OCc1cn2cc(Cl)ccc2n1` is -19.9% (inactive); for `CCC(=O)Nc1cccc(NC(=O)CSc2nnc(-c3ccc(NS(C)(=O)=O)cc3)n2C)c1` it is -1.65% (inactive); for `CCN(CC)C(=O)CSc1nnc(-c2cccc(OC)c2)o1` it is -4.72% (inactive).
For `CCOc1cc(C(=S)N2CCOCC2)ccc1O` the value was 91.2% (active).
Regarding `Cc1cc(C)nc(SCc2nnc(SCC(=O)Nc3ncc(C)s3)n2Cc2ccco2)n1`, the inhibition is -40.5% (inactive).
The figure for `Cc1ccc(C)n1-c1ccncc1` is -2.45% (inactive); for `CCOC(=O)Cn1c(CN(Cc2ccccc2)Cc2ccccc2)nc2c1c(=O)[nH]c(=O)n2C` it is -4.21% (inactive).
